In the supplement of paper PMC6555819:

Assays:
Assay in all cases: PBM binding z-score (relative to random genomic background probes); higher = stronger binding; sequences stand for … in GC…GCGATTGACAGCGTAGAATGAAGG
[1] = tested on: FXR:RXRa (NR concentration 270 nM, RXRa partner concentration 90 nM)
Method in brief: (§1)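 The probes on custom Agilent 4×180K protein-binding microarrays were double-stranded, with 34-nt variable regions bearing direct-repeat seeds, single-nucleotide variants, half-site ablations and random human genomic background sequences. Incubation lasted 1 h with ligand-free nuclear receptor dimers in PBS pH 7.4, 2% milk, 0.02% Triton X-100, 1 mM DTT, 0.2 mg/mL BSA and 0.4 mg/ml salmon testes DNA. Antibodies against each partner (one per run) detected bound dimers, and fluorescence scans were regression-normalized. Binding z-scores take the random background probes as reference.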

[2] = tested on: LXRa:RXRa (NR concentration 270 nM, RXRa partner concentration 90 nM)
Method in brief: as §1

[3] = tested on: LXRa homodimer (NR concentration 270 nM)
Method in brief: as §1

[4] = tested on: LXRb:RXRa (NR concentration 270 nM, RXRa partner concentration 90 nM)
Method in brief: as §1

[5] = tested on: LXRb homodimer (NR concentration 270 nM)
Method in brief: as §1

[6] = tested on: PPARa:RXRa (NR concentration 270 nM, RXRa partner concentration 90 nM)
Method in brief: as §1

[7] = tested on: PPARg:RXRa (NR concentration 180 nM, RXRa partner concentration 90 nM)
Method in brief: as §1

[8] = tested on: PPARg:RXRa 270nM:90nM, anti-RXR (NR concentration 270 nM, RXRa partner concentration 90 nM)
Method in brief: as §1

[9] = tested on: PPARg:RXRa 30nM:10nM, anti-RXR (NR concentration 30 nM, RXRa partner concentration 10 nM)
Method in brief: as §1

[10] = tested on: PPARg:RXRa 90nM:30nM, anti-RXR (NR concentration 90 nM, RXRa partner concentration 30 nM)
Method in brief: as §1

Sequence	PBM binding z-score [1]	PBM binding z-score [2]	PBM binding z-score [3]	PBM binding z-score [4]	PBM binding z-score [5]	PBM binding z-score [6]	PBM binding z-score [7]	PBM binding z-score [8]	PBM binding z-score [9]	PBM binding z-score [10]
GCTAGCAGCCCATTTGGGTCACTCAATGACGGGC	-0.281	-0.586	-0.832	-0.285	-0.892	0.853	0.291	0.0178	-0.724	-0.506
TAGCCTAGGTCATTGGGCCCGTATAGTACGCATC	4.15	3.59	0.962	2.9	0.67	3.84	2.27	2.57	0.517	1.74
TCTTGTAGATCAGAGGTTAAGAAAGCCGAAGCCT	0.507	1.04	-0.0177	1.4	-0.128	2.87	4.35	5.58	4.79	5.63
CGTCCAAGGTCAGAGAGGGCAGTGAATGCCGAGT	5.26	3.77	0.447	2.71	-0.0412	4.26	2.13	2.88	0.148	1.46
AGAATGAGGTTACCAAAGATCAGGGAGACGCTTG	2.11	6.33	-0.321	3.23	-0.156	3.38	2.8	2.92	1.02	2.15
TGTATTAGTTGAAGGGCAACCGACGAGTCCGTTT	0.551	0.588	0.228	0.491	0.587	0.462	0.102	0.95	0.864	0.871
TCTGCTAGGTCAACGACGGTCAGCTAATCTGCTA	3.49	4.34	0.203	1.97	0.156	3.28	2.09	2.97	1.76	2.26
ATACCAAGGTGATTGTGAGGTCGTTGATACTAAC	2.01	2.09	1.51	1.81	0.313	1.79	0.442	0.649	0.0726	0.48
AGAACGAGGGCAATGACTTGATAGCACGGGTGGC	0.827	0.481	-0.243	-0.0938	-0.458	1.43	1.71	0.813	0.00433	0.55
CGTCCAAGGTCAAAGGTCAGTGTAGAGATGACGG	8.42	7.04	3.99	6.49	1.91	7.25	10.7	9.05	7.79	9.69
CAAACTAGGTCACCGGAAGGTCAAAGTGCGCATG	6.51	6.25	5.26	5.66	1.52	6.36	9.79	7.84	5.91	7.97
CCAGACAGGTGAAAGGTAACTGAGTCTGGTACGC	0.744	0.866	-0.565	0.528	-0.541	3.52	6.16	6.38	4.81	5.99
CAAACTAGGGCACAGAGGTCAAAGTCCGTGCGTA	5.59	5.41	5.74	4.88	1.2	5.71	7.92	6.9	4.71	6.59
TGTCAAAGTACAAAGGTAACGTAAGTATCCACAC	0.237	0.465	-0.185	0.542	-0.294	1.67	3.64	4.32	1.97	3.96
TAGGCTAGGTCATTCAGGGGCCAGTATAGAAAGC	5.03	3.64	0.726	2.79	1.32	3.63	2.37	2.47	0.608	1.64
CAATCTAGGTCAAGAGGTCAAAGTCCGCTTCCCG	7.07	6.49	6.61	5.64	2.31	6.48	10.2	8.66	7.43	9.5
CCTCGGGGGACAACAGGAGGTCAGAGCTGCCAGA	2.56	3.46	1.7	3.52	4.28	3.13	1.01	1.67	0.217	1.17
TAGCCTAGGTCATATCGGGCCAGTATACGCTATA	4.12	3.82	0.583	2.59	0.744	3.14	1.53	1.61	0.227	0.981
AGAATGAGGTTAAGATCAGGGTAACAGAATACAT	2.5	2.47	0.0614	2.01	-0.068	3.68	2.64	2.66	0.832	1.9
TCCTATAGGTAAACAGGTGAAAGTCCGTAAGTTA	0.613	0.51	0.24	0.845	-0.235	2.07	1.63	2.96	3.27	3.17
TCGAGTAGGTTAGGGGCATTTAGAATGGCGTCGA	0.425	0.611	-0.123	0.871	0.134	1.37	0.729	2.07	1.37	1.68
CGTCCAAGGTCAGAGAGGTCAATGAATGCCGAGT	6.53	5.92	4.51	5.64	0.884	5.36	3.79	4.67	1.52	3.58
AATACAGGGTCATCGTAGGCCAGAGTACGCACAG	7.52	6.07	2.44	4.7	1.5	5.73	6.55	6.09	2.58	4.87
CCTTCTGGGCCATCAGGTCATTGATATCAACGTT	1.65	1.19	0.846	1.44	0.0435	2.69	2.21	3.33	1.09	2.63
TGAATGCGGTTAAAGATCAGGGAACGTGGCGTCG	-0.28	-0.16	-0.66	-0.519	-0.199	1.25	1.64	3.54	1.66	2.98
